Rab9 promoter act: Rab9 promoter activation; Potency, µM (doses to about 9.22 µM), hits mostly activators; Huh7 Rab9 promoter-luciferase reporter, luminescence, 24 h; 2.8% of 320,000 active; note: nearly all actives have a fitted effect of over 60% in size
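Rab9 promoter-driven luciferase in stably transfected Huh7 cells; 1500 cells/well rested 2 h, exposed to compound in DMSO for 24 h at 37 °C, 5% CO2. Luminescence read 10 min after adding luciferase reagent at ambient temperature.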
ELG1 genotox: induces genotoxicity in HEK293T cells with luciferase-tagged ELG1; 1.3% of 330,000 active; HEK293T ELG1-luciferase reporter, luminescence, 16 h; Potency, µM (titrated, usually from 46 µM), usual class: activators; note: nearly all actives have a fitted effect of over 60% in size
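Step 1: seed 2,000 HEK293T ELG1-luciferase cells per well. Step 2: add compound or DMSO, incubate 16 hr at 37 °C. Step 3: ONE-Glo, 30 min at room temperature, read luminescence.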
Luc counter: blocks Kinase-Glo luciferase, a counter-screen artifact; Kinase-Glo luciferase, ATP luminescence, 8 min; 0.28% of 200,000 active; Potency, µM (top dose mostly 38.3 µM), most hits filed as inhibitors; note: nearly all actives have a fitted effect of over 60% in size
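Light output from Kinase-Glo luciferase with luciferin and 10 uM ATP in 50 mM imidazole pH 7.2, KCl, MgCl2, Tween 20, BSA; compound pin-delivered, 8-min ambient incubation, then luminescence read.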
SMN2 splice enh: enhancers of SMN2 splice variant expression; HEK293 SMN2-luciferase splicing reporter, luminescence, 30-36 h; Potency, µM (highest dose often 46.1 µM), usual class: activators; 2.8% of 210,000 active; AID 1458; note: nearly all actives have a fitted effect of over 55% in size
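HEK293 cells carry an SMN2 […]–luciferase reporter in which exon 7 inclusion puts luciferase in frame. Cells were plated 10-12 h before compound addition, then incubated 30-36 h at 37C. ONE-Glo luminescence was read; sodium butyrate at 4.5 mM final served as control.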
NPC1 promoter act: NPC1 promoter activation. Huh7 NPC1 promoter luciferase reporter, 24 h. Potency, µM (series often up to 9.22 µM), hits mostly activators. 2.4% of 320,000 active; note: nearly all actives have a fitted effect of over 60% in size
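Cells: Huh7 expressing luciferase under the NPC1 promoter, 1500/well. Seeded 2 h, compound added, incubated 24 h at 37 °C. Luciferase reagent, 10 min ambient, then luminescence.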
FLuc modulator: inhibits or activates purified firefly luciferase, miR-21 counter-screen | AID 588342 | 6.9% of 360,000 active | Potency, µM (series often up to 57.5 µM), usual class: inhibitors | purified FLuc, Km substrates, luminescence inhibition; note: nearly all actives have a fitted effect of over 55% in size
Target sequence (P08659 whole entry, looked up): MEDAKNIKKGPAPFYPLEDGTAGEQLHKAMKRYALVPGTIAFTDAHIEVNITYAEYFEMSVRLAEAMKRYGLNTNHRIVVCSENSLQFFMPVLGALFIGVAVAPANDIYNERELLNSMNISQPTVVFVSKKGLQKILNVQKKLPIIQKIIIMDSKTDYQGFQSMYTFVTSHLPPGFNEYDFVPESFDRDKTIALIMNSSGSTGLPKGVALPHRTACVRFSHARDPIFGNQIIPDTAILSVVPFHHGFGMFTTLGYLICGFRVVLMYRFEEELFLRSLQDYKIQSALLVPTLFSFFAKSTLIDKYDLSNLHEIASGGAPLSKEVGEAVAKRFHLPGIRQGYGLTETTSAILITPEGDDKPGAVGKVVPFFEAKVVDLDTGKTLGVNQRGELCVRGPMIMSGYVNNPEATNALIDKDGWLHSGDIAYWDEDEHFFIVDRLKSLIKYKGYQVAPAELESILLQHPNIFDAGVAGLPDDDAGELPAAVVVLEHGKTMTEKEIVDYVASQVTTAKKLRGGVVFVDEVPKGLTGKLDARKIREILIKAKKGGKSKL
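Purified P. pyralis luciferase (10nM final) with 10uM D-luciferin and 10uM ATP (Km levels) in 50mM Tris acetate pH 7.5, 10mM Mg acetate, 0.01% Tween-20, 0.05% BSA; qHTS 6-point titration, ~60 µM downward; luminescence read.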
Each line names hits and unclear results; the compound was inactive in the other large screens. Sampled rows, rich in hits. Any-hit rate of the full collection: about 7.5%. Calls come from the whole dose curve; as a rule, active = well fitted curve in the direction sought with a large enough effect; inconclusive = small, poorly fitted or top-dose-only effect, or another doubt; inactive = no such curve, though single readings can be large; an effect the other way counts as inactive or inconclusive.

Brc1ccc(-c2noc(-c3ccccn3)n2)o1	Rab9 promoter act 0.45µM, ELG1 genotox inconclusive, NPC1 promoter act 0.56µM, FLuc modulator 2.7µM (no result: Luc counter, SMN2 splice enh)
Cn1cc(Br)c(C(=O)N/N=C/c2cc3c(cc2Cl)OCO3)n1	Rab9 promoter act inconclusive, ELG1 genotox inconclusive, NPC1 promoter act 2.82µM, FLuc modulator 6.01µM (no result: Luc counter, SMN2 splice enh)
Cc1nc2ccc([N+](=O)[O-])cc2nc1C	none
CC1(C)C(=O)N(CC(=O)Nc2cccc(F)c2)c2ccc(S(=O)(=O)N3CCCCC3)cc21	none (no result: Rab9 promoter act, ELG1 genotox, Luc counter, SMN2 splice enh, NPC1 promoter act)
CCc1ccc(C(=O)Nc2cc(C)ccc2F)s1	SMN2 splice enh inconclusive, FLuc modulator 19µM
Nc1nc(C2CCOCC2)cs1	none (no result: Luc counter, SMN2 splice enh)
O=C(CSc1nnc2ccc3ccccc3n12)c1ccc(F)cc1	Rab9 promoter act inconclusive, FLuc modulator 6.7µM (no result: ELG1 genotox, Luc counter, SMN2 splice enh)
CCN(CCn1cccn1)C(=O)c1cc(COc2cc(C)ccc2C)on1	Rab9 promoter act 3.5µM, ELG1 genotox inconclusive, NPC1 promoter act 3.5µM, FLuc modulator 9.5µM (no result: Luc counter, SMN2 splice enh)
COc1cc(CN2CCN(CC#Cc3ccccc3)CC2CCO)cc(OC)c1 (stereo unspecified)	none (no result: Luc counter, SMN2 splice enh)
CCn1cc(C(=O)N2CCN(c3cccc(C)c3C)CC2)c2cc(OC)c(OC)cc2c1=O	none (no result: Rab9 promoter act, ELG1 genotox, Luc counter, NPC1 promoter act)
CCOC(=O)c1ccc(NC(=O)CSc2c3c(nc4cc(Cl)ccc24)CCCC3)cc1	none (no result: Rab9 promoter act, ELG1 genotox, Luc counter, NPC1 promoter act)
C(=N\Nc1ccccn1)/c1c[nH]c2ccccc12	ELG1 genotox inconclusive, FLuc modulator 15.1µM (no result: Luc counter, SMN2 splice enh)
O=C(O)c1ccc(/C=N/NC(=O)c2ccc3c(c2)OCCO3)cc1	ELG1 genotox inconclusive, FLuc modulator 6.75µM (no result: Luc counter, SMN2 splice enh)
O=C(O)c1ccc(CNC(=O)c2ccc3c(c2)OCCO3)cc1	FLuc modulator inconclusive (no result: Luc counter, SMN2 splice enh)
O=C(N/N=C/c1ccc([N+](=O)[O-])o1)c1ccc2c(c1)OCO2	FLuc modulator inconclusive (no result: Luc counter, SMN2 splice enh)
CC(C)(C)c1ccc(/C=N/NC(=O)c2ccccn2)cc1	Rab9 promoter act 0.891µM, ELG1 genotox inconclusive, NPC1 promoter act 0.316µM, FLuc modulator 0.379µM (no result: SMN2 splice enh)
O=C(O)CN1C(=O)/C(=C\c2cccc(OCc3ccccc3)c2)SC1=S	FLuc modulator 15µM (no result: Luc counter, SMN2 splice enh)
Cc1ccc(-c2nc3cc(C(C)C)ccc3o2)cc1NC(=O)c1cc([N+](=O)[O-])ccc1N1CCOCC1	FLuc modulator 1.35µM (no result: Rab9 promoter act, ELG1 genotox, Luc counter, NPC1 promoter act)
COc1ccccc1C(=O)NCCC(=O)NCCc1ccccc1	none (no result: Luc counter, SMN2 splice enh)
NC(=Nc1ccc(Br)cc1)c1ccccc1	ELG1 genotox inconclusive, FLuc modulator inconclusive (no result: Luc counter, SMN2 splice enh)
C/C(=N\NC(=O)c1cccc(S(=O)(=O)N2CCCC2)c1)c1cccs1	Rab9 promoter act inconclusive, FLuc modulator inconclusive
CCC(Cc1ccccc1)NC(=O)Cn1ncc2c3ccccc3n(Cc3ccccc3)c2c1=O (stereo unspecified)	none (no result: Rab9 promoter act, ELG1 genotox, Luc counter, NPC1 promoter act)
CC(C)c1ccc(NC(=O)N(CCc2nc3ccccc3[nH]2)C2CCCC2)cc1	FLuc modulator 7.57µM
O=S(=O)(NC(=NCc1ccccc1)c1ccc(F)cc1)c1ccc(Cl)cc1	none
COc1cc(C)ccc1OCC(=O)NC1CCCCCC1	Rab9 promoter act inconclusive, ELG1 genotox inconclusive, NPC1 promoter act inconclusive, FLuc modulator 16.9µM (no result: Luc counter, SMN2 splice enh)
CCOc1cc(/C=C2/SC(=S)N(CC(=O)O)C2=O)ccc1OC(=O)c1cccs1	FLuc modulator 17µM (no result: Luc counter, SMN2 splice enh)
COc1ccc(NC(=O)Nc2ccc(CC(=O)O)cc2)cc1	FLuc modulator 13µM
Nc1ccc(-c2nc3ccc(N)cc3o2)cc1	Rab9 promoter act inconclusive, ELG1 genotox 21µM, Luc counter inconclusive, SMN2 splice enh inconclusive, NPC1 promoter act inconclusive, FLuc modulator 1.5µM
Cc1ccc(C(=O)CSc2ccc(-c3ccccc3)nn2)cc1	FLuc modulator inconclusive
COc1ccccc1C(=O)COC(=O)c1ccc(N(C)C)cc1	Rab9 promoter act 3.5µM, ELG1 genotox inconclusive, SMN2 splice enh 22µM, NPC1 promoter act 3.2µM, FLuc modulator 5.4µM
CC(NC(=O)Nc1cc(Cl)ccc1Cl)c1c(-n2cccc2)sc2c1CCCC2 (stereo unspecified)	none (no result: Rab9 promoter act, ELG1 genotox, Luc counter, SMN2 splice enh, NPC1 promoter act)
CCOC(=O)/C(C(C)=O)=C1/OC(=O)c2ccccc21	none

Assay outcomes: PubChem, National Center for Advancing Translational Sciences (NCATS)
